High-throughput results from PubChem.
HttQ103 aggreg = inhibitors of mutant huntingtin aggregate formation in PC12 cells; Potency, µM (top dose mostly 46.1 µM), for the others: at the highest dose activity change, negative = inhibition, hits mostly inhibitors; hit rate 1.1% among 220,000; PC12 HttQ103-GFP aggregates, Acumen cytometry, 40 h; also: potency is read from the fitted curve at half-maximal effect; % is scaled to controls: 0 for no effect and ±100 for the full control effect; nearly all actives have a fitted effect of over 60% in size
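Steps: seed 1500 PC12 HTTQ103-GFP cells/well; add tebufenozide, 100 nM final; add compound titration; add ATPLite reagent; quantify GFP aggregates by laser scanning cytometry.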
mIDH1 inhibitor = inhibitors of human mutant IDH1 R132H; Potency, µM (top dose mostly 76.6 µM), for inactives: at the top dose activity change, negative = inhibition, usual class: inhibitors; AID 602179; IDH1-R132H enzyme, NADPH consumption, diaphorase/resazurin fluorescence; O75874; hit rate 0.093% among 390,000; also: potency is read from the fitted curve at half-maximal effect; % is scaled to controls: 0 for no effect and ±100 for the full control effect; nearly all actives have a fitted effect of over 65% in size
Target sequence (O75874 whole entry R132H, stated change not applied): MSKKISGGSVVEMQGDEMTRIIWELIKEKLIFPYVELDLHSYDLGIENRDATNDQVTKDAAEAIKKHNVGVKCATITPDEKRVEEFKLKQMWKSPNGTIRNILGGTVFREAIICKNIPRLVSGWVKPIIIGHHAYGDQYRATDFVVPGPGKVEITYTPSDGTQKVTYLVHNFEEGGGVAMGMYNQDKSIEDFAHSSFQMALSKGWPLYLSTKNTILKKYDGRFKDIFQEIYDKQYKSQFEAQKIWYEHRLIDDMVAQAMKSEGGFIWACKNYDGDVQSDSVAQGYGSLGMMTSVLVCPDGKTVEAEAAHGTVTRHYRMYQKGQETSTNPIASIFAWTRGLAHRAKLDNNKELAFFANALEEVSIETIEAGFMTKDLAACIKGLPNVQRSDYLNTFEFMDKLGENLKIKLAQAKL
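IDH1-R132H (0.5 ug/mL) preincubated 30 min with compound, then NADPH (0.016 mM) and alpha-KG (2 mM) added; 80 min at RT, pH 7.5. Remaining NADPH coupled via diaphorase/resazurin to fluorescence (540/590 nm); concentration-response curves normalized to no-enzyme control.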
HTT cytoprotect = cytoprotection in Huntington HTT-Q103 PC12 cell model; PC12 HTT-Q103 induced, cytoprotection, ATP luminescence, 40 h; Potency, µM (series often up to 56.4 µM), for inactives: cytoprotection (ATP increase), most hits filed as activators; hit rate 0.14% among 230,000; also: potency is read from the fitted curve at half-maximal effect; % of control where 0% means no effect; nearly all actives have a fitted effect of over 45% in size
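PC12 cells stably carrying ecdysone-inducible Htt exon 1 (Q103)–GFP were induced with 100 nM tebufenozide (final) alongside library compounds in a dose series. Cytoprotection was scored as retained ATP by ATPlite luminescence.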
A-T KAP1 phos = candidate therapy for ataxia-telangiectasia. hit rate 0.19% among 320,000. F2112 A-T fibroblasts, KAP-1 phosphorylation AlphaLISA; neocarzinostatin DNA damage 30 min before lysis. Potency, µM (titrated, usually from 57.5 µM), for inactives: at the highest dose activation, most hits filed as activators; also: potency is read from the fitted curve at half-maximal effect; % of control where 0% means no effect; nearly all actives have a fitted effect of over 45% in size
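ATM-like activity read as KAP-1 phosphorylation via AlphaLISA donor/acceptor antibody pairs after lysis and 6 hr at 25C. Cells were ATM-null patient fibroblasts (F2112, hTERT), dosed 60 min, then exposed to the DSB inducer NCS for 30 min.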
NPSR antagonist = antagonists of human neuropeptide S receptor cAMP signaling; Q6W5P4; CHO-NPSR cells, cAMP TR-FRET, antagonist mode; Potency, µM (top dose mostly 38.3 µM), for the others: at the highest dose activity change, negative = inhibition, most hits filed as inhibitors; hit rate 1% among 220,000; AID 1461; also: potency is read from the fitted curve at half-maximal effect; % is scaled to controls: 0 for no effect and ±100 for the full control effect; nearly all actives have a fitted effect of over 50% in size
Target sequence (Q6W5P4 whole entry, looked up): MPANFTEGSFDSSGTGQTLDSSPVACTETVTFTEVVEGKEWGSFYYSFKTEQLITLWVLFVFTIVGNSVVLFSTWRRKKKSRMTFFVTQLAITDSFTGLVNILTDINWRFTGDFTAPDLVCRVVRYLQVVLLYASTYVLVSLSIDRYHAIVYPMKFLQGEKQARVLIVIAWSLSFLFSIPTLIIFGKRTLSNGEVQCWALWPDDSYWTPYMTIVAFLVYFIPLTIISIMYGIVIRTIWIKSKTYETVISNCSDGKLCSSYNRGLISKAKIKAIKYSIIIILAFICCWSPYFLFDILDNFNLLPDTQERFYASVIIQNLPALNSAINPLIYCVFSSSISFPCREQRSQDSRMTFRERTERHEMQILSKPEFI
IDH1 autofl = interferes with resorufin fluorescence in IDH1 counter-screen | shares compounds with mIDH1 inhibitor | Resorufin detection reagent fluorescence interference, cell-free | inhibition of signal, % at 51.2 µM | 750 tested, under 10 active | AID 623980;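 also: 0% = wells with normal resorufin and full inhibition = wells lacking resorufin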
IDH1 WT = wild-type IDH1 (human) inhibition counterscreen; shares compounds with mIDH1 inhibitor; WT IDH1 enzyme, NADPH diaphorase/resazurin fluorescence; Potency, µM (titrated, usually from 115 µM), inactives show top-dose activity change, negative = inhibition, actives largely listed as inhibitors; hit rate 9% among 750;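 also: potency is read from the fitted curve at half-maximal effect; 0% = full WT IDH1 enzyme control and full inhibition = no enzyme wells; nearly all actives have a fitted effect of over 55% in size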
IDH1 R132H conf = mutant IDH1 (human) inhibition, confirmed; shares compounds with mIDH1 inhibitor; IDH1 R132H enzyme, NADPH diaphorase/resazurin fluorescence; Potency, µM (top dose mostly 76.6 µM), without a hit: top-dose activity change, negative = inhibition, usual class: inhibitors; hit rate 83% among 750; also: potency is read from the fitted curve at half-maximal effect; nearly all actives have a fitted effect of over 50% in size
* = called active by the depositor; u = inconclusive; x = no result given; [ ] = remark or other dose. A selection: hits, their analogues and other compounds. The true share with any hit is near 1.1%. Calls follow the shape of the dose curve; as a rule, active = well fitted curve in the direction sought with a large enough effect; inconclusive = small, poorly fitted or top-dose-only effect, or another doubt; inactive = no such curve, though single readings can be large; an effect the other way counts as inactive or inconclusive.

SMILES	HttQ103 aggreg	mIDH1 inhibitor	HTT cytoprotect	A-T KAP1 phos	NPSR antagonist	IDH1 autofl	IDH1 WT	IDH1 R132H conf
COc1cc(/C=C2\SC(=O)NC2=O)ccc1Oc1ccc([N+](=O)[O-])cn1	-14%[9.22 µM]	-9%	-10%[10 µM]	-4%	-58%	x	x	x
Cc1ccc(-c2n[nH]c3c2C(c2ccccc2Cl)N(c2ccc(C(=O)O)cc2)C3=O)cc1 (configuration not stated)	x	11µM*	x	x	x	-11	35µM*	7.1µM*
CCn1c2ccccc2c2cc(/C=N/n3c(-c4cc(C)[nH]n4)n[nH]c3=S)ccc21	-3%[9.22 µM]	u	9%[10 µM]	-11%	29%	-8	-2%	14µM*
O=C1NC[C@H](Cc2ccccc2)N(C[C@H]2CCCN2C[C@H](Cc2ccccc2)N2C[C@H](Cc3ccccc3)N(CC3CCCCCC3)C(=O)C2=O)C1=O	x	-24%	x	x	x	x	x	x
COc1ccc(-c2c(-c3ccsc3)oc(=O)c3cc(OC)c(OC)cc23)cn1	x	28µM*	x	-1%	x	0	-3%	8.9µM*
CCCCn1c(-c2ccc(C)cc2)c(C)n2c3c(=O)n(C)c(=O)n(C)c3nc12	x	u	x	x	x	-8	-16%	11µM*
O=C(NC1CCCC1)C(c1ccsc1)N(C(=O)Cc1cccs1)c1ccccc1 (configuration not stated)	-3%	u	-5%[10 µM]	11%	-11%[46.1 µM]	-4	7%	2.8µM*
CC1CCN(CC[C@@H]2CCCN2S(=O)(=O)c2cccc(O)c2)CC1	x	x	13%[1.9 µM]	x	x	x	x	x
NNc1nnnc2c1sc1nc(N3CCOCC3)c3c(c12)CCCC3	7%[9.22 µM]	52µM*	9%[10 µM]	-8%	7%	-2	-15%	u
CCC(=O)Oc1ccc2c(=O)c(-c3ccc4ccccc4n3)c(CC)oc2c1C	-16%	52µM*	-3%[10 µM]	1%	-11%[46.1 µM]	-9	2%	7.1µM*
CCC(C)Sc1ccc([C@@H]2[C@@H]3C(=O)N(C)C(=O)[C@@H]3[C@]3(C(=O)OC)CCCCN23)cc1OC (some centres not stated)	x	35µM*	x	-16%	x	-7	1%	16µM*
COc1cccc(Nc2nc3c(S(=O)(=O)c4cc(C)ccc4C)nnn3c3ccsc23)c1	x	u	x	x	x	1	0%	u
COc1ccc(/C=C2\SC(=O)N(CC(=O)Nc3ccc(O)cc3)C2=O)cc1OC	x	-10%	x	0%	x	x	x	x
NNC(=O)c1csc(Cc2c(Cl)sc3ccc(Cl)cc23)n1	18%[9.22 µM]	52µM*	2%[10 µM]	21%	-12%	6	14%	-11%
COc1cc(N(C(=O)Cc2cccs2)C(C(=O)NC2CCCCC2)c2cccc(OC)c2OC)ccc1-n1cnnn1 (configuration not stated)	u	u	7%[10 µM]	-1%	-13%	2	-2%	u
Cc1oc2c(C)c3oc(=O)c(CCC(=O)O)c(C)c3cc2c1-c1ccccc1	x	23µM*	x	0%	x	0	50µM*	13µM*
Cc1c(CCC(=O)O)c(=O)oc2c(C)c3occ(-c4ccc(Cl)cc4)c3cc12	x	-19%	x	-4%	x	x	x	x
CCOc1ccc(OCC)c(NC(=O)c2nnn(CC(=O)Nc3ccc(C)cc3C)c2N)c1	x	-2%	x	x	x	x	x	x
CCn1c(=O)sc2cc(NS(=O)(=O)c3ccc(F)c(C)c3)ccc21	x	-17%	x	x	x	x	x	x
COc1ccc(C2c3c(-c4ccccc4)n[nH]c3C(=O)N2c2ccc(C(=O)O)cc2)cc1 (configuration not stated)	5%[9.22 µM]	52µM*	9%[10 µM]	43%	38%	11	u	45µM*
Cn1c(=O)c(NC2CCCCC2)c2c3c(cccc31)C(=O)c1ccccc1-2	u	u	-15%[10 µM]	11%	u	0	12%	22µM*
COc1cccc(C(C(=O)NC2CCCCC2)N(C(=O)c2cccs2)c2ccc3c(c2)OCO3)c1 (configuration not stated)	-10%	u	x	-4%	-54%	-1	-5%	-23%
CC(C)c1ccc(NC(=O)C(c2ccccc2)N(Cc2ccco2)C(=O)CC2NC(=O)NC2=O)cc1 (configuration not stated)	21%	u	-37%	-1%	-11%	-4	5%	u
CCN(CC)C(=O)c1sc2c(c1C)c(=O)n(-c1ccc(OC)cc1OC)c(=O)n2Cc1cc(C)ccc1C	x	40µM*	x	x	x	3	5%	22µM*
CCc1ccc(C2c3c(-c4ccccc4)n[nH]c3C(=O)N2c2ccc(C(=O)O)cc2)cc1 (configuration not stated)	x	35µM*	x	x	x	-5	25µM*	7.1µM*
SMILES	HttQ103 aggreg	mIDH1 inhibitor	HTT cytoprotect	A-T KAP1 phos	NPSR antagonist	IDH1 autofl	IDH1 WT	IDH1 R132H conf
O=[N+]([O-])c1cc(Cl)ccc1Sc1cccc2cccnc12	11%	31%	-17%[10 µM]	x	-16%[46.1 µM]	x	x	x
O=C(NC1CCCC1)C(c1ccncc1)N(C(=O)Cc1cccs1)c1ccccc1 (configuration not stated)	4%[9.22 µM]	u	-5%	1%	-9%	-1	6%	u
CC1(C)Cc2c(c(N3CCOCC3)nc3sc4c(NCc5ccccc5)nnnc4c23)CS1	4%	-2%	-15%	0%	0%[46.1 µM]	x	x	x
C[N+]1(Cc2ccccc2)CCC(C(=O)OCC2CCCC2)CC1 (configuration not stated)	x	x	-13%	x	x	x	x	x
CCN(CC)C(=O)c1ccc2c(c1)N(Cc1c(F)cccc1Cl)C(=O)c1ccccc1S2	x	32µM*	x	x	x	-2	u	28µM*
CC(C)c1nc(N2CCOCC2)c(C#N)c2c1CCCC2	u	u	-26%	u	u	1	5%	35µM*
CCOc1ccc(-n2c(=S)sc3c(=O)[nH]c(SCC(=O)NC(C)CC)nc32)cc1 (configuration not stated)	-19%[9.22 µM]	37µM*	-20%	1%	-19%[46.1 µM]	0	8.9µM*	32µM*
COc1cccc(Cn2c(=O)n(-c3cccc(Cl)c3)c(=O)c3c4c(sc32)CN(C(C)=O)CC4)c1	x	u	x	x	x	0	14µM*	14µM*
CC1CCN(c2nc(-c3ccccc3O)nc3ccccc23)CC1	-4%	1%	-6%	1%	-21%[46.1 µM]	x	x	x
Cc1cc(C(=O)CCl)c(C)n1-c1cccc(S(=O)(=O)N2CCOCC2)c1	u	u	-256%	-8%	-31%	3	-2%	40µM*
CCOC(=O)N1CCC2(CC1)C(C#N)=C(N)Oc1n[nH]c(CSc3ccc(C)cc3)c12	20%	u	-11%[10 µM]	-3%	-23%[46.1 µM]	4	0%	28µM*
CC(C)CC(=O)Nc1nc2nc(-c3ccccc3)cc(=O)n2[nH]1	x	17%	x	x	x	x	x	x
CCC(C)Nc1nc(N)c([N+](=O)[O-])c(Nc2cc(OC)ccc2OC)n1 (configuration not stated)	5%[9.22 µM]	u	5%[10 µM]	4%	-33%	2	2%	28µM*
